# Key:
# [1] = biological target: Histone H2B type 1-L (UniProt Q99880); test: cross-linking mass spectrometry
# [2] = biological target: DNA topoisomerase 1 (UniProt P11387); test: cross-link between two proteins; cross-linking mass spectrometry
# [3] = biological target: Large ribosomal subunit protein eL36 (UniProt Q9Y3U8); test: as above
# [4] = biological target: Probable ATP-dependent RNA helicase DDX5 (UniProt P17844); test: as above
# [5] = biological target: Small ribosomal subunit protein uS17 (UniProt P62280); test: as above
# [6] = biological target: Histone H2B type 1-B (UniProt P33778); test: as above
# [7] = biological target: Histone H4 (UniProt P62805); test: as above
# [8] = biological target: Large ribosomal subunit protein eL24 (UniProt P83731); test: as above
# [9] = biological target: Large ribosomal subunit protein uL18 (UniProt P46777); test: as above
# [10] = biological target: Large ribosomal subunit protein uL2 (UniProt P62917); test: as above
# [11] = biological target: Small ribosomal subunit protein uS12 (UniProt P62266); test: as above
# [12] = biological target: Peptidyl-prolyl cis-trans isomerase A-like 4A (UniProt Q9Y536); test: as above
# [13] = biological target: Small ribosomal subunit protein eS6 (UniProt P62753); test: as above
# [14] = biological target: Small ribosomal subunit protein uS9 (UniProt P62249); test: as above
# Sequence of DNA topoisomerase 1 (P11387 whole entry): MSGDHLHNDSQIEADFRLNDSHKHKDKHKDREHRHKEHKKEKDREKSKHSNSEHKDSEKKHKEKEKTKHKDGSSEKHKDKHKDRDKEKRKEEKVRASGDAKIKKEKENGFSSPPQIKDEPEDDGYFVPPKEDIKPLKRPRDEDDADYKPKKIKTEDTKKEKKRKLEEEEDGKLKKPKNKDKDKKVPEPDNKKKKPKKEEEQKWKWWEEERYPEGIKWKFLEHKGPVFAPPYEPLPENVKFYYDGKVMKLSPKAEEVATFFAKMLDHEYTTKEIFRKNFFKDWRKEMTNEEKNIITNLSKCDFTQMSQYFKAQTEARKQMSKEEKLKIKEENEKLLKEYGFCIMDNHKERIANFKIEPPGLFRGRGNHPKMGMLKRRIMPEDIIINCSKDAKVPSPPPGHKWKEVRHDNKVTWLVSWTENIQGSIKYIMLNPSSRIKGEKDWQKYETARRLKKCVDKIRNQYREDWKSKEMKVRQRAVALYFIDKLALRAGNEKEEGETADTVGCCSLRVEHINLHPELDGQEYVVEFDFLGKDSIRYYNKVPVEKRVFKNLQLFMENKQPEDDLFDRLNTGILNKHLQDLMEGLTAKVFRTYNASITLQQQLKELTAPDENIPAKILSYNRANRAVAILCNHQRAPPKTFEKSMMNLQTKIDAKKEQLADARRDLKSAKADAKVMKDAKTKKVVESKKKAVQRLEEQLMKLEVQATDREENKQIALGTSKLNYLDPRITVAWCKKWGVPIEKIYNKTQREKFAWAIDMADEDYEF
# Sequence of Probable ATP-dependent RNA helicase DDX5 (P17844 whole entry): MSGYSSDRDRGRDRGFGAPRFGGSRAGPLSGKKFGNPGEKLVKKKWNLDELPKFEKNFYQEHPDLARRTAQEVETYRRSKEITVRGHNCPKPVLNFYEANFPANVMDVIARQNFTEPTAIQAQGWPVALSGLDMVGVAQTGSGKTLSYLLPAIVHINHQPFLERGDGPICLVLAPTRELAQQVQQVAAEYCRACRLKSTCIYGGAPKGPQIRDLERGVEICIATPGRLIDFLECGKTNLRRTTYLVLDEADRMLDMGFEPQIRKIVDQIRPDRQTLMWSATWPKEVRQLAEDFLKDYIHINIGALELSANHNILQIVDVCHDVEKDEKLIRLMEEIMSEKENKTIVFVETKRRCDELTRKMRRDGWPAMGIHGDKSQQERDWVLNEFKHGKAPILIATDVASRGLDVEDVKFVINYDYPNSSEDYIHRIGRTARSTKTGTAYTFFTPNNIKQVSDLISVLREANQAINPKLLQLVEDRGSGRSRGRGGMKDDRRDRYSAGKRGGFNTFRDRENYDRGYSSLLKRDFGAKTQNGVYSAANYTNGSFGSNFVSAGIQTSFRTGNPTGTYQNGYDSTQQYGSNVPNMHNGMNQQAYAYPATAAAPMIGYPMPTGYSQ
# Sequence of Peptidyl-prolyl cis-trans isomerase A-like 4A (Q9Y536 whole entry): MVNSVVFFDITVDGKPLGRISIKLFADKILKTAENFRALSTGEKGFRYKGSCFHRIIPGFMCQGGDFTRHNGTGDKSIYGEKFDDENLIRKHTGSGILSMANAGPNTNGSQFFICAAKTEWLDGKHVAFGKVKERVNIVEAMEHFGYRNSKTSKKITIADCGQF
substance,measurement,setting,value
"Actin, cytoplasmic 1, P60709",listed as a hit,[1],yes
"Histone H1.4, P10412",listed as a hit,[2],yes
same,listed as a hit,[3],yes
same,listed as a hit,[4],yes
same,listed as a hit,[5],yes
"Large ribosomal subunit protein eL33, P18077",listed as a hit,[6],yes
"Large ribosomal subunit protein uL22, P18621",listed as a hit,[6],yes
"Small ribosomal subunit protein eS1, P61247",listed as a hit,[7],yes
"Small ribosomal subunit protein uS5, P15880",listed as a hit,[7],yes
"Histone H4, P62805",listed as a hit,[8],yes
"Histone H2B type 1-B, P33778",listed as a hit,[9],yes
same,listed as a hit,[10],yes
same,listed as a hit,[11],yes
"Histone H2B type 1-C/E/F/G/I, P62807",listed as a hit,[12],yes
"Large ribosomal subunit protein uL4, P36578",listed as a hit,[13],yes
"Large ribosomal subunit protein eL27, P61353",listed as a hit,[14],yes
